RGS4 inhibitor – Inhibitors of Regulator of G Protein Signaling (RGS) 4: qHTS | 0.039% of 390,000 active | Transcreener GDP fluorescence polarization, RGS4-accelerated GTP hydrolysis | Regulator of G-protein signaling 4 (Homo sapiens), P49798 | Potency, µM (series often up to 114 µM), for the others: top-dose activity change, negative = inhibition, actives largely listed as inhibitors | AID 504845, 2011; active = well fitted inhibition curve with a large enough effect; inconclusive = small, poorly fitted or top-dose-only effect; inactive = no such curve, though single readings can be large or run the other way; note: potency is the fitted concentration of half-maximal effect; % is set by controls: 0 for no effect and ±100 for the full control effect; nearly all actives have a fitted effect of over 75% in size
Target sequence (P49798 whole entry, looked up): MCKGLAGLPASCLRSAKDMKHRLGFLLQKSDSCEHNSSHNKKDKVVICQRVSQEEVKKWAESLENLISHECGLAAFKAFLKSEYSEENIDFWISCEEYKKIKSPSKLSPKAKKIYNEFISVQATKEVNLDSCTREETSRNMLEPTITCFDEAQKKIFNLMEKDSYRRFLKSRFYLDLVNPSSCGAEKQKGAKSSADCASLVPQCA
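MLSMR compounds (23 nl, pin-transferred) preincubated 10 min at room temperature with a 500nM (2x) first reagent, then RGS4 at 900nM (2x) plus Transcreener GDP mix added; fluorescence polarization (620/688 nm) read before and after 90 min at 30 °C.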
D3 ag – qHTS of D3 Dopamine Receptor Agonist: qHTS; D(3) dopamine receptor (Homo sapiens), P35462; D3R DiscoveRx beta-arrestin cells, luminescence, 90 min; max activation, %; 0.58% of 410,000 active; in the data active = max activation above about 30%; note: 0% is about no effect
Target sequence (P35462 whole entry, looked up): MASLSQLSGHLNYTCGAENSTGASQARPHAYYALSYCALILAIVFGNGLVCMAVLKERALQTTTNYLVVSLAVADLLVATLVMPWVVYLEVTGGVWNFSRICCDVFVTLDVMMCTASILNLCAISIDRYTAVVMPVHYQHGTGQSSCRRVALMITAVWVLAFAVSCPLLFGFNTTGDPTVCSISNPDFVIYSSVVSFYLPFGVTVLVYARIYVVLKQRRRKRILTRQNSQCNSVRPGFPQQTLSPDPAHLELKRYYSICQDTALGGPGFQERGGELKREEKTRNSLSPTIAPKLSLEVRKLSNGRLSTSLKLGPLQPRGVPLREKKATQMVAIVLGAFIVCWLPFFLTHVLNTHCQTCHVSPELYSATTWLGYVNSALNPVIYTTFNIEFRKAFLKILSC
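Agonist-mode cell screen: cells plated at 1500/well and incubated overnight at 37 °C, then exposed to library compounds for 90 min at 37 °C. Detection reagent was added for 30–60 min at room temperature, and luminescence was read.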
DRD3 antagonist – qHTS of D3 Dopamine Receptor Antagonist: qHTS. max response, negative = inhibition, %. 2.5% of 360,000 active. D3R cells, DiscoveRx beta-arrestin luminescence, antagonist mode; hits give low values. D(3) dopamine receptor (Homo sapiens), P35462. AID 652054, 2013; in the data active = max response below about -50%; inconclusive = no clear call, values can overlap the other calls; note: % is set by controls: 0 for no effect and ±100 for the full control effect
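Cells expressing the human receptor were seeded at 1500 cells/well, incubated overnight at 37 degrees C in 5% CO2, then exposed to library compounds with dopamine controls for 90 minutes at 37 degrees C before luminescent detection.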
uPA surface inh – qHTS for Inhibitors of Cell Surface uPA Generation | cell surface uPA generation assay, qHTS | Potency, µM (doses to about 38.3 µM), for the others: at the highest dose activity change, negative = inhibition, hits mostly inhibitors | 0.31% of 330,000 active | AID 540303, 2011; active = well fitted inhibition curve with a large enough effect; inconclusive = small, poorly fitted or top-dose-only effect; inactive = no such curve, though single readings can be large or run the other way; tested in mouse RAW 264.7 cells; note: potency is the fitted concentration of half-maximal effect; % is set by controls: 0 for no effect and ±100 for the full control effect; nearly all actives have a fitted effect of over 55% in size
* marks the source's active call; other numbers are inactive results; i = inactive; u = inconclusive; x = no result given; ! = a repeat was not active; [ ] = another dose, or the depositor's remark. Hits are enriched below; roughly 3.1% of the tested compounds scored in any of these assays.

SMILES	RGS4 inhibitor	D3 ag	DRD3 antagonist	uPA surface inh
CC(C)n1c(/C=C/[C@H](O)C[C@H](O)CC(=O)O)c(-c2ccc(F)cc2)c2ccccc21	-1%	-4	-8	1.4µM*
CC(O)CN1CCN(CC(=O)[O-])CCN(CC(=O)[O-])CCN(CC(=O)[O-])CC1.[Gd+3] (configuration not stated)	x	4	x	x
CN1/C(=C\C=C2C(=O)NC(=O)NC2=O)C(C)(C)c2ccccc21	-6%	1	1	u
CCCCC[C@@H](O)C1C(=O)OC(C)[C@H](O)/C=C/C=C/C=C/C=C/C=C(\C)C(O)C(O)C(O)C[C@H](O)C[C@H](O)C[C@H](O)C[C@H](O)C[C@@H]1O (some centres not stated)	x	2	x	x
COc1ccc2c(c1OC)CN1CCc3cc4c(cc3[C@H]1C2)OCO4	12%	-65	-113*	u
CN1CCN(c2nc(N)c(Br)c(Cl)n2)CC1	3%	-2	-69*	-10%
CC(C)CCNC(=O)CN1C(=O)CN=C(c2ccccc2)c2ccccc21	3%	0	-13	1%
COc1ccccc1N1CCN(Cc2ccc3c(c2)OCO3)CC1	15%	-35	-87*	6%
CN1CCC(O)(c2ccc(F)cc2)C(C(=O)c2ccc(F)cc2)C1 (configuration not stated)	x	2	x	x
O=C(O)[C@H](O)[C@@H](O)C(=O)O	6%	-8	-28	12%
CN1CC(C(=O)c2ccc([N+](=O)[O-])cc2)C(c2ccc(Cl)cc2)C1 (configuration not stated)	-19%	-21	-59*	-1%
CCN1CC=C(c2c[nH]c3ccccc23)CC1	-8%	-13	-71*	-1%
CCOC(=O)c1cccc(C2=C(CNC(=O)c3ocnc3C)[C@H]3CC[C@@H](C2)N3Cc2ccccc2)c1	x	-12	-2	x
O=C1C=C(c2ccc3ncccc3c2)C[C@@H](c2ccc(Cl)cc2)C1	-15%	0	-7	u
CN(C(=O)Cc1ccc(Cl)c(Cl)c1)C(CN1CCCC1)c1cccc(N=C=S)c1 (configuration not stated)	440%[56.9 µM]	x	x	x
CC(C)Cn1c(O)c(N=NC(=O)c2cccc(S(=O)(=O)N3CCCCC3)c2)c2ccccc21	1%	16	-11	u
O=[N+]([O-])c1ccc(N(CCO)CCO)c2c1no[n+]2[O-]	x	-23	-99*	x
O=C(CCS(=O)(=O)Cc1ccccc1)Nc1nc2c(s1)CCCC2	4%	-11	-103*	u
CSc1ccc(CN2CCN(Cc3ccccc3Cl)CC2)cc1	11%	-2	-97*	-1%
CCOC(=O)[C@]12Cc3cc4c(cc3[C@H]1N(Cc1ccccc1)C(=O)c1ccccc12)OCO4	8%	-14	u	13µM*
CN1c2ccc([N+](=O)[O-])cc2CC2(C(=O)NC(=O)N(c3ccc(Br)cc3)C2=O)C1c1ccccc1 (configuration not stated)	6%	-6	-51*	0%
O=C1CSC(=S)N1Cc1cccs1	u	3	13	u
O=c1cc(-c2ccccc2Cl)oc2c(NS(=O)(=O)c3cc(Cl)cc(Cl)c3O)ccc(O)c12	u	36*	26	u
C=C1C(=O)OC2C1CCC(C)C1(O)C=CC(=O)C21C (configuration not stated)	-15%	4	22	25%
CN(C)CCN=Cc1c(O)n(C2CCCCCC2)c(=O)[nH]c1=O	9%	5	4	-6%
SMILES	RGS4 inhibitor	D3 ag	DRD3 antagonist	uPA surface inh
C#CCOCCOCCOCCNc1nc(N2CCN(C(=O)CCCCCCCCCCNC(=O)[C@H](CCCCN)n3cc(C[C@@H](C)CC)nn3)CC2)nc(N2CCN(C(=O)CCCCCCCCCCNC(=O)[C@H](CCCCN)n3cc(C[C@@H](C)CC)nn3)CC2)n1	u	-18	-51*	u
CC(C)(C)n1nnnc1C(CCc1ccccc1)N1CCC2(CC1)C(=O)NCN2c1ccccc1 (configuration not stated)	x	-15	-68*	x
O=C(NC1CCN(Cc2ccccc2)CC1)c1cccc(S(=O)(=O)Nc2ccc(SC(F)F)cc2)c1	-40%	-26	-101*	u
CCN(CC)c1ccc(NC(=O)c2cccc(C)c2)cc1S(=O)(=O)Nc1ccccc1OC	u	4	-20	8%
COc1cc2c(cc1OC)C(C1c3cc4c(cc3CCN1C)OCO4)OC2=O (configuration not stated)	15%	-6	-11	0%
O=C(Cc1ccccc1)N1CCN(CC2CC3C=CC2C3)CC1 (configuration not stated)	0%	-15	-23	-7%
CN(C)c1ccccc1	x	8	14	x
CC1(C)CC/C(=C/c2ccc(Cl)cc2)C1(O)Cn1cncn1 (configuration not stated)	x	-14	x	x
c1ccc(CCn2nnnc2CN2CCC(n3nnc4ccccc43)CC2)cc1	-36%	-2	u	5%
O=C1c2ccccc2C(=O)C1C(=O)C(c1ccccc1)c1ccccc1	x	-5	x	x
c1ccc(Nc2ccc(Nc3ccccc3)cc2)cc1	-37%	-14	u	6.3µM*
COC(=O)C1=C(c2cccc(OCc3ccccc3)c2)C[C@@H]2CC[C@H]1N2C(=O)NCc1ccc(Cl)cc1	8%	2	-52*	u
COc1c(O)ccc(/C=N\NC(=O)c2ccc3c(c2)OCO3)c1[N+](=O)[O-]	5%	2	-5	u
COc1cc(/C=C2\C[C@H]3[C@@H]4CC=C5C[C@@H](N6CCCC6)CC[C@]5(C)[C@H]4CC[C@]3(C)[C@H]2O)cc(OC)c1OC	u	-28	-70*	1%
CCN1CCN(Cc2cc(Br)ccc2O)CC1	-10%	-5	-73*	0%
O=C(C[C@H]1C/C=C\C[C@H](NC(=O)OCC2c3ccccc3-c3ccccc32)C(=O)O[C@H](c2ccccc2)CNC1=O)N[C@H](CO)Cc1ccccc1	1%	0	5	-17%
N#Cc1c(Br)n(C2OC(CO)C(O)C2O)c2ncnc(N)c12 (configuration not stated)	-31%	38*	41	-8%
COc1cc([C@@H]2c3cc4c(cc3[C@@H](O)[C@H]3COC(=O)[C@H]23)OCO4)cc(OC)c1O	x	-10	x	x
Cc1ccc(CN2Cc3ccc(Br)cc3-n3nncc3C2)cc1	x	-11	-55*	x
Cc1c(C(=O)OCC(C)C)[nH]c2c1C(=O)CC(c1ccco1)C2 (configuration not stated)	-41%	-11	-53*	u
CC1(C)C[C@H]2C=C(C=O)[C@]3(C=O)C[C@]3(C)[C@H]2C1	-4%	0	u	2.2µM*
CC1CCN(C(CC(=O)c2ccccc2)C(=O)c2ccccc2)CC1 (configuration not stated)	-139%	-20	-79*	-12%
O=C1NCN(c2ccccc2)C12CCN(CCCC(c1ccc(F)cc1)c1ccc(F)cc1)CC2	23%[56.9 µM]	-85	-104*	u
CN1C(=O)/C(=C/c2ccc(N3CCCCCC3)o2)C(=O)NC1=S	u	2	-56*	-2%
CCOC(=O)C1(c2ccccc2)CCN(CCC(=O)Nc2ccc(OC)cc2)CC1	x	3	-11	x
Cc1ccccc1CN1CCN(c2ccc(Cl)cc2)CC1	13%	-19	u	-4%

Screening results from PubChem.
